This is an account of results in PubChem BioAssay (NCI).

Some test systems named below: NCI-H23 lung; NCI-H226 lung; NCI-H322M lung; HOP-62 NSCLC; NCI-H460 lung; HOP-92 NSCLC; NCI-H522 lung; A549/ATCC NSCLC; 786-0 renal; COLO 205 colon; DU-145 prostate; K-562 leukemia; MALME-3M melanoma; MDA-MB-231 breast; RXF 393 renal; SF-539 CNS; UACC-257 melanoma; M14 melanoma; SF-268 CNS; SF-295 CNS.
Assay in all cases: NCI-60 one-dose screen, 48 h (100 = growth as untreated, 0 = no growth, -100 = all killed)
What all share (settings): 10 µM unless noted

Each structure is given as a SMILES string. Compounds without any hit were thinned out: in the full panel of roughly 83,000, 20% have a hit.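 Growth was measured after 48 h exposure to one concentration of compound in 96-well plates. Values under 10 count as active.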 Values without a mark were called inactive. Active and inactive are the calls of the source.

As to `CCCC(=O)N1CCCCC1CC` (stereo unspecified), the growth was 111% in the assay with NCI-H23 lung; 101% with NCI-H226 lung; 127% in the assay with NCI-H322M lung; 107% in the assay with HOP-62 NSCLC; 97% in the assay on NCI-H460 lung; 74.5% with HOP-92 NSCLC. The growth in the assay with NCI-H522 lung is 99.9%; in the assay on A549/ATCC NSCLC, 99.6%; with 786-0 renal, 104%; in the assay on COLO 205 colon, 116%; with DU-145 prostate, 106%; with K-562 leukemia it was 87.5%. The growth is 118% with MALME-3M melanoma; 115% in the assay with MDA-MB-231 breast; 115% in the assay on RXF 393 renal; 87.5% in the assay on SF-539 CNS; 90.6% in the assay with UACC-257 melanoma; 114% with M14 melanoma.
In the case of `Oc1cc(/C=C/c2nc(N3CCOCC3)c3cc(Cl)c(Cl)cc3n2)cc(O)c1O`, the growth with NCI-H23 lung is 101%; with NCI-H226 lung, 85.8%; with NCI-H322M lung, 113%; with HOP-62 NSCLC, 97.2%; in the assay with NCI-H460 lung, 101%; with HOP-92 NSCLC, 102%. Also, the growth with NCI-H522 lung is 88.6%; with A549/ATCC NSCLC it was 106%; in the assay on 786-0 renal, 95.7%; in the assay with COLO 205 colon, 108%; with DU-145 prostate it was 104%; in the assay with K-562 leukemia, 81.5%. In addition, the growth in the assay with MALME-3M melanoma is 107%; in the assay on MDA-MB-231 breast, 106%; with RXF 393 renal, 98.8%; in the assay on SF-268 CNS, 108%; in the assay with SF-539 CNS, 94.1%; with UACC-257 melanoma, 99.8%. For the same molecule, the growth with M14 melanoma is 102%.
In the case of `Oc1ccc(Nc2ccccc2)cc1`, the growth in the assay with NCI-H23 lung was 86%; in the assay with NCI-H226 lung, 92.6%; in the assay on NCI-H322M lung, 77.7%; with HOP-62 NSCLC, 104%; in the assay with NCI-H460 lung, 92.5%; in the assay on HOP-92 NSCLC it was 119%. Besides, the growth was 92.2% with NCI-H522 lung; 111% with A549/ATCC NSCLC; 97.8% in the assay on 786-0 renal; 109% in the assay with COLO 205 colon; 94.6% in the assay with DU-145 prostate; 79.6% in the assay with K-562 leukemia. The growth with MALME-3M melanoma is 70.7%; in the assay on MDA-MB-231 breast, 52.6%; with SF-268 CNS, 88.2%; in the assay on SF-295 CNS, 82%; with SF-539 CNS, 64.5%; in the assay with UACC-257 melanoma, 110%. The growth with M14 melanoma was 104%.
As for `COc1cc(-c2nc(-c3ccccc3)c(-c3ccccc3)[nH]2)cc(OC)c1O`, the growth was -31.9% (active) in the assay with NCI-H23 lung; 48.9% in the assay with NCI-H226 lung; 13% in the assay on NCI-H322M lung; -26.5% (active) with HOP-62 NSCLC; -37.5% (active) with NCI-H460 lung; 38.2% in the assay with HOP-92 NSCLC. The growth in the assay with NCI-H522 lung was -23% (active); in the assay with A549/ATCC NSCLC it was -30.9% (active); in the assay on 786-0 renal, 19.3%; in the assay with COLO 205 colon it was -73.8% (active); in the assay with DU-145 prostate it was -23.5% (active); with K-562 leukemia, 3.86% (active). Besides, the growth was -28.9% (active) with MALME-3M melanoma; 0.0647% (active) with MDA-MB-231 breast; -48.8% (active) with RXF 393 renal; 4.5% (active) with SF-268 CNS; 0.938% (active) in the assay on SF-539 CNS; 6.33% (active) with UACC-257 melanoma. In addition, the growth in the assay on M14 melanoma is -18.8% (active).
As for `Cc1nnc2nc(N)[nH]n2c1=O`, the growth with NCI-H23 lung is 103%; with NCI-H226 lung, 111%; with NCI-H322M lung, 105%; with HOP-62 NSCLC, 109%; in the assay with NCI-H460 lung it was 113%; with HOP-92 NSCLC, 66.5%. For the same molecule, the growth was 92.8% in the assay with NCI-H522 lung; 99% in the assay on A549/ATCC NSCLC; 98.8% with 786-0 renal; 121% in the assay on COLO 205 colon; 104% in the assay on DU-145 prostate; 101% with K-562 leukemia. The growth with MALME-3M melanoma was 93.9%; with MDA-MB-231 breast, 129%; with RXF 393 renal, 117%; in the assay with SF-268 CNS, 103%; in the assay on SF-539 CNS, 114%; in the assay with UACC-257 melanoma, 98.5%. For the same molecule, the growth with M14 melanoma is 99.2%.
Regarding `COC(=O)c1cc(=O)nc(N/N=C/c2ccc(C)cc2)s1`, the growth in the assay with NCI-H23 lung was 107%; with NCI-H226 lung it was 98.5%; with NCI-H322M lung it was 108%; with HOP-62 NSCLC it was 98.6%; in the assay on NCI-H460 lung, 106%; in the assay with HOP-92 NSCLC it was 66.4%. Moreover, the growth is 91.9% with NCI-H522 lung; 101% with A549/ATCC NSCLC; 103% in the assay with 786-0 renal; 114% with COLO 205 colon; 114% with DU-145 prostate; 96.1% in the assay on K-562 leukemia. The growth in the assay on MALME-3M melanoma was 94.3%; in the assay with MDA-MB-231 breast, 113%; in the assay with RXF 393 renal, 111%; with SF-268 CNS, 104%; in the assay on SF-539 CNS it was 102%; in the assay with UACC-257 melanoma, 97.5%. For the same molecule, in the assay with M14 melanoma, the growth is 99.1%.
As for `Cc1ccc(-c2nc3ccc(Cl)cc3c(=O)n2N2C(=O)CSC2c2ccccc2Cl)cc1` (stereo unspecified), the growth in the assay with NCI-H23 lung was 91.1%; in the assay with NCI-H226 lung, 86.6%; in the assay on NCI-H322M lung it was 86.7%; in the assay on HOP-62 NSCLC it was 2.48% (active); in the assay with NCI-H460 lung, 48.5%; in the assay on HOP-92 NSCLC it was -4.8% (active). For the same molecule, the growth in the assay on NCI-H522 lung is 76.9%; in the assay on A549/ATCC NSCLC, 13.2%; in the assay on 786-0 renal, 70%; in the assay on COLO 205 colon, 66.6%; with DU-145 prostate, 73.1%; in the assay on K-562 leukemia it was 93.4%. Also, the growth with MALME-3M melanoma was 65.8%; in the assay with MDA-MB-231 breast, 59.9%; in the assay on RXF 393 renal, 98.5%; in the assay with SF-268 CNS, 60.4%; in the assay on SF-539 CNS, 78.8%; in the assay on M14 melanoma, 71.4%.
